NPR1 activator = GC-A (human) enzyme activation. P16066. HEK293 GC-A cells, cGMP TR-FRET, EC30 ANP; 0% at EC30 ANP, 100% saturating ANP. activation, % at 10 µM. 0.14% of 370,000 active. AID 1671463; in the data active means activation above about 40%
GC-B act = GC-B (human) receptor activation | P20594 | HEK293-GC-B cells, CNP EC30, cGMP TR-FRET; 0% at EC30 CNP, 100% saturating CNP | activation, % at 10 µM | 0.11% of 370,000 active | AID 1920062;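 active means activation at 10 µM reaching about 35% in either raw or pattern-adjusted values, limit read from the data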
Neddyl block = blocks human cullin neddylation. AID 651699. P61081+Q13564. inhibition, % at 25 µM. TR-FRET cullin neddylation, biochemical. 0.58% of 360,000 active; in the data active means inhibition above about 36%
TLR4-MyD88 BLA = inhibitors of human TLR4-MyD88 binding. O00206+Q99836. HeLa CL3-4 TLR4/MyD88 BLA complementation, FRET ratio. inhibition, % at 8.4 µM. 0.18% of 200,000 active; in the data active means inhibition above about 25%;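 further: 0% = vehicle and 100% = reference inhibitor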
NOD2-RIPK2 inh = NOD2-RIPK2 protein interaction inhibition | CHO BLA complementation NOD2-RIPK2, CCF4 ratio | inhibition, % at 4.98 µM | 0.38% of 360,000 active | AID 624267; in the data active means inhibition above about 21%;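 further: 0% = vehicle only and 100% = reference blocker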
TLR9-MyD88 inh = blocks human TLR9 binding to MyD88; Q9NR96+Q99836; CHO BLA complementation TLR9-MyD88, CCF4 FRET ratio; inhibition, % at 4.98 µM; 0.21% of 340,000 active;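 active means inhibition above the mean over all tested compounds plus 3 SD, cut at about 21% in these data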;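 further: 0% = DMSO only wells and 100% = clavulanate BLA inhibitor control wells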
Neddyl conf = cullin neddylation inhibition, confirmation | calls only at 25 µM | AID 652217 | shares compounds with Neddyl block | TR-FRET cullin neddylation biochemical assay | 13% of 1,800 active; in the data active means inhibition above about 40%;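 further: neddylation substrate is the cullin 1 ring ligase complex with SKP2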
Starred values were filed as active, the others as inactive; ! = a repeat was not active. Sampled rows, rich in hits. Any-hit rate of the full collection: about 1.2%.

What do the screens show for `CC(C)c1cc(NCCN2CCOCC2)n2c(nc3ccccc32)c1C#N`?
NPR1 activator: 6.3; GC-B act: -0.8; Neddyl block: 37.7*; NOD2-RIPK2 inh: 0.9; TLR9-MyD88 inh: 0.7; Neddyl conf: inactive

How did COCc1cc(C)nc(NC2CC(C)(C)NC(C)(C)C2)c1C#N do in these assays?
NPR1 activator: 1.7; GC-B act: 7.2; Neddyl block: 40.9*; NOD2-RIPK2 inh: 4.4; TLR9-MyD88 inh: 7.0; Neddyl conf: active

Results for Clc1ccc2nc(-c3ccccc3)c(CC3CCCCC3)n2c1 ?
NPR1 activator: 9.0; GC-B act: 11.3; Neddyl block: -5.9; NOD2-RIPK2 inh: -10.5

Results for CCOC(=O)C1=C(C)NC(C)=C(C(=O)OCC)C1C ?
NPR1 activator: 1.1; GC-B act: -1.1; Neddyl block: 47.2*; TLR4-MyD88 BLA: -12.2; NOD2-RIPK2 inh: 4.2; TLR9-MyD88 inh: -5.1

How did CCOC(=O)NC[C@@]1(C(=O)OC)CC(=O)N(C)[C@@H]1c1ccccc1 do in these assays?
NPR1 activator: 1.1; GC-B act: -0.7

What do the screens show for `CC(=Cc1ccccc1)C(=O)c1ccccc1`?
NPR1 activator: 3.8; GC-B act: -1.8; Neddyl block: -6.0; NOD2-RIPK2 inh: 5.0; TLR9-MyD88 inh: -0.2

What do the screens show for `CCOC(=O)C1CCCN(c2cc(C)nc3cc(-c4ccc(Cl)cc4)nn23)C1` (configuration not stated)?
NPR1 activator: -4.9; GC-B act: -2.2; TLR4-MyD88 BLA: 8.2; NOD2-RIPK2 inh: -0.5; TLR9-MyD88 inh: 3.9

How did O=S1(=O)c2c(cccc2N2CCSCC2)Oc2ccccc2CN1Cc1cn(Cc2cccc(C(F)(F)F)c2)nn1 do in these assays?
NPR1 activator: -1.1; GC-B act: -0.1

How did COc1ccc(/C=C2\Sc3ccc(C(=O)NC4CC4)cc3N(C)C2=O)cc1OC do in these assays?
NPR1 activator: 29.5; GC-B act: 38.7*; Neddyl block: -8.0; NOD2-RIPK2 inh: -8.3; TLR9-MyD88 inh: -3.5

Results for CCC(C)Sc1cc(-c2nc3ccc(C)cn3c2NCc2ccccc2)ccc1OC (configuration not stated) ?
NPR1 activator: 0.8; GC-B act: 0.9; NOD2-RIPK2 inh: 27.2*!; TLR9-MyD88 inh: -3.1

Results for COc1ccc(OC)c(NC(=O)Nc2c(O)ccc3ccccc23)c1 ?
NPR1 activator: -4.7; GC-B act: -7.7; Neddyl block: 5.7; NOD2-RIPK2 inh: 5.9; TLR9-MyD88 inh: -1.4

How did Cc1nc(-c2cccc3ccccc23)ccc1C(=O)O do in these assays?
NPR1 activator: 2.0; GC-B act: -2.0; Neddyl block: 42.7*; TLR4-MyD88 BLA: 9.1; NOD2-RIPK2 inh: -5.4; TLR9-MyD88 inh: -17.2; Neddyl conf: inactive

What do the screens show for `CC[C@H](C)/C=C(C)/C=C/c1cc2c(cn1)C(=O)[C@@](C)(OC(C)=O)C(O)=C2Cl`?
NPR1 activator: 5.0; GC-B act: -5.4; NOD2-RIPK2 inh: -16.7

How did c1cnc2ccc(-c3ccc4ncccc4c3)cc2c1 do in these assays?
NPR1 activator: -24.2; GC-B act: -12.3; Neddyl block: 44.5*; NOD2-RIPK2 inh: -8.7; TLR9-MyD88 inh: -2.2; Neddyl conf: inactive

Results for Cc1cc(C)cc(NC(=O)/C=C/c2ccc([N+](=O)[O-])s2)c1 ?
NPR1 activator: -2.9; GC-B act: 0.7; Neddyl block: 16.2; TLR4-MyD88 BLA: 2.3; NOD2-RIPK2 inh: 8.7; TLR9-MyD88 inh: -0.8

How did Cc1c(C)c2ccc(OC(C)C(=O)NCCN3CCOCC3)c(C)c2oc1=O (configuration not stated) do in these assays?
NPR1 activator: 3.7; GC-B act: 4.9; Neddyl block: 51.6*; NOD2-RIPK2 inh: 17.2; TLR9-MyD88 inh: -7.6; Neddyl conf: inactive

Results for COc1ccc2cc3cc(C(=O)NCCCN4CCOCC4)oc3nc2c1 ?
NPR1 activator: 4.2; GC-B act: 0.8; TLR4-MyD88 BLA: -2.2; NOD2-RIPK2 inh: -1.0; TLR9-MyD88 inh: -0.9

Results for CCN(CC)CCN(Cc1cc2cc3c(cc2[nH]c1=O)OCCO3)C(=O)NC1CCCCC1 ?
NPR1 activator: -0.3; GC-B act: 2.8; Neddyl block: 22.9; TLR4-MyD88 BLA: -0.6; NOD2-RIPK2 inh: 1.7; TLR9-MyD88 inh: -5.1

Results for O=C1/C(=C/c2ccccc2)CCc2ccc(Cl)nc21 ?
NPR1 activator: -11.2; GC-B act: -6.4; Neddyl block: -11.8; NOD2-RIPK2 inh: 6.3; TLR9-MyD88 inh: 3.4

Results for CCOc1ccc(C(=O)CCC(=O)Nc2ccc(C)c(S(=O)(=O)N3CCCCC3)c2)cc1 ?
NPR1 activator: 2.1; GC-B act: -4.0; Neddyl block: -7.0; NOD2-RIPK2 inh: 1.0; TLR9-MyD88 inh: -7.2

What do the screens show for `COC(=O)[C@]12C[C@H](CC(=O)NCCCN3CCCC3=O)C(=O)N(Cc3ccco3)C1=C[C@H](C(C)C)O[C@@H]2C1CC1`?
NPR1 activator: -2.1; GC-B act: -0.5

Results for Cc1ccc(C2CC(=O)Oc3cc(O)ccc32)cc1 (configuration not stated) ?
NPR1 activator: 57.0*; GC-B act: 10.1; Neddyl block: -5.3; TLR4-MyD88 BLA: 3.9; NOD2-RIPK2 inh: -8.2; TLR9-MyD88 inh: -15.1

Results for N#CC1=C(N)Nc2nc3ccccc3n2C1c1ccc(Cl)cc1 (configuration not stated) ?
NPR1 activator: 2.7; GC-B act: 2.4; Neddyl block: 43.2*; TLR4-MyD88 BLA: -7.5; NOD2-RIPK2 inh: -7.8; TLR9-MyD88 inh: 6.8; Neddyl conf: inactive

Results for CN(Cc1ccc2nsnc2c1)C(=O)C1CCC(=O)N(CCc2ccccc2)C1 (configuration not stated) ?
NPR1 activator: -0.4; GC-B act: -9.3; Neddyl block: -10.4; NOD2-RIPK2 inh: -9.0; TLR9-MyD88 inh: 6.0

Results for CCC(C)NC(=O)c1c(N)n(/N=C/c2ccccn2)c2nc3ccccc3nc12 (configuration not stated) ?
NPR1 activator: 2.5; GC-B act: -2.5; Neddyl block: 45.5*; TLR4-MyD88 BLA: -7.0; NOD2-RIPK2 inh: 0.8; TLR9-MyD88 inh: -1.1; Neddyl conf: inactive

Results for CC(C)C[C@@H](CN1CCC[C@@H]1CN1C(=S)NC[C@@H]1Cc1ccc(O)cc1)N1C[C@H](Cc2ccc(O)cc2)N(CC2CCCCCC2)C1=S ?
NPR1 activator: 3.4; GC-B act: 4.1; Neddyl block: -4.2; NOD2-RIPK2 inh: 4.9

How did CC(=O)c1c(C)[nH]c(C(=O)COc2ccc3ccc(=O)oc3c2)c1C do in these assays?
NPR1 activator: -0.2; GC-B act: 1.3; Neddyl block: 46.7*; NOD2-RIPK2 inh: -14.3; TLR9-MyD88 inh: 5.6; Neddyl conf: inactive

Bioassay records (PubChem)
